Reference: the supplement of paper PMC11732987, “Enantioselective OTUD7B fragment discovery through chemoproteomics screening and high-throughput optimisation” (Communications Chemistry, 2025)

What was measured:
Experiment in all cases: log2 ratio of Biotin-Ahx-Ub-VS probe labelling (fragment/DMSO); higher = less target engagement (more negative = stronger competition), active = hit call of the paper (q ≤ 0.05, log2 ratio ≤ -1)
Settings in all cases: compound concentration: 200 uM; treatment time: 3 h
OTUD6B = biological target: T1, OTUD6B (UniProt Q8N6M0)
T1 sequence (whole entry): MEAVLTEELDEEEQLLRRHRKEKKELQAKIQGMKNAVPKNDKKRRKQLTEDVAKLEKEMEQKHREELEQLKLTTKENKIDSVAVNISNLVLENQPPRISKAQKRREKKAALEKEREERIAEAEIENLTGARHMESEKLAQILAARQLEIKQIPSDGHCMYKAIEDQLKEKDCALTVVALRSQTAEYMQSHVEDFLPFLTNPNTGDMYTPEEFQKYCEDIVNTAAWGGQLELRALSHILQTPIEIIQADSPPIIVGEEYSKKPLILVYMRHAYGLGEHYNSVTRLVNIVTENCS
Summary of the method: (§1)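 Using Biotin-Ahx-Ub-VS at 0.5 µM final for 1 h, DUBs were labelled in HEK293T lysate (495 µg per sample) that had first been treated in triplicate with fragment at 200 µM or vehicle for 3 h. NeutrAvidin enrichment, LysC and trypsin digestion and diaPASEF LC-MS/MS followed. Spectronaut label-free quantities were global-median-normalised. Values are average log2 fragment/vehicle ratios by unpaired t-test, using proteins with ≥2 unique peptides.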

OTUD7B = biological target: T2, OTUD7B (UniProt Q6GQQ9)
T2 sequence (whole entry): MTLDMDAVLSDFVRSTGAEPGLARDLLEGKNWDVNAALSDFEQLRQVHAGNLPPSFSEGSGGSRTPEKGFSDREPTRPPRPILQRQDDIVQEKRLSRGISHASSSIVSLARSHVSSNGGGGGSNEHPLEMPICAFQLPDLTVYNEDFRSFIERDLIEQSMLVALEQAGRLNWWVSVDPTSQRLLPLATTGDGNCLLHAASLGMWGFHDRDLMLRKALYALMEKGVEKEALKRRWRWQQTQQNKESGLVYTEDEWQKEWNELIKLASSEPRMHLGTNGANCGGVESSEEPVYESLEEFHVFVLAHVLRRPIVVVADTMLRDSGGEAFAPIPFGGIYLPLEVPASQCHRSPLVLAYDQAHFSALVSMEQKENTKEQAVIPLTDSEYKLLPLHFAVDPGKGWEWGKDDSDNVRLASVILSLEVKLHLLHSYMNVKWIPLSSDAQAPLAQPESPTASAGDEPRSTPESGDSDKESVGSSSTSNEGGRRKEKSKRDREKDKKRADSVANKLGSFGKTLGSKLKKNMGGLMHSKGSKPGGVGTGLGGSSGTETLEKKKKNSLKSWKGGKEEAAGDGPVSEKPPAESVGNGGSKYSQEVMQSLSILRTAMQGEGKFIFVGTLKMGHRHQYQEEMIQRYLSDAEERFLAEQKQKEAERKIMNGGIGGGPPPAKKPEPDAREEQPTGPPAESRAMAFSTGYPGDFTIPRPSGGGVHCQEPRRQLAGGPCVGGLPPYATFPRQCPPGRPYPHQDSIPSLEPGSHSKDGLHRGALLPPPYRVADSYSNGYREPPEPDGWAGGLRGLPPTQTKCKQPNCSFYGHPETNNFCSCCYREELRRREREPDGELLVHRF
Summary of the method: as §1

PRPF8 = PRPF8 (UniProt Q6P2Q9)
Summary of the method: as §1

PSMD7 = biological target: T3, PSMD7 (UniProt P51665)
T3 sequence (whole entry): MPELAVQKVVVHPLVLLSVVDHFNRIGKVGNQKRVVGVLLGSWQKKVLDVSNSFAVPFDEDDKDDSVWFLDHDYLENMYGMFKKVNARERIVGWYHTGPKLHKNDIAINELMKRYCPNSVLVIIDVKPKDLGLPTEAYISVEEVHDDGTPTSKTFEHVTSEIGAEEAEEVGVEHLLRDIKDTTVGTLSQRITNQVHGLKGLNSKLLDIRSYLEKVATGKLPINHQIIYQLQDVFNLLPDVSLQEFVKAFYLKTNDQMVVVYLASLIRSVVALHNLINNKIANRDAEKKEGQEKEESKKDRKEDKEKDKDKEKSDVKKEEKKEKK
Summary of the method: as §1

UCHL1 = UCHL1 (UniProt P09936)
Summary of the method: as §1

UCHL3 = biological target: T4, UCHL3 (UniProt P15374)
T4 sequence (whole entry): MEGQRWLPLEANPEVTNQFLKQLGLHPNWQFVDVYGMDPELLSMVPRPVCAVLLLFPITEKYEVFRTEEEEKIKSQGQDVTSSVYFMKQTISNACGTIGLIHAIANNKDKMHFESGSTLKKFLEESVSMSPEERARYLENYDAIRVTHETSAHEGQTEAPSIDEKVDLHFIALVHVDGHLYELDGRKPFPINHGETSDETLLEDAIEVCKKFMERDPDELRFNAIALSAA
Summary of the method: as §1

UCHL5 = biological target: T5, UCHL5 (UniProt Q9Y5K5)
T5 sequence (whole entry): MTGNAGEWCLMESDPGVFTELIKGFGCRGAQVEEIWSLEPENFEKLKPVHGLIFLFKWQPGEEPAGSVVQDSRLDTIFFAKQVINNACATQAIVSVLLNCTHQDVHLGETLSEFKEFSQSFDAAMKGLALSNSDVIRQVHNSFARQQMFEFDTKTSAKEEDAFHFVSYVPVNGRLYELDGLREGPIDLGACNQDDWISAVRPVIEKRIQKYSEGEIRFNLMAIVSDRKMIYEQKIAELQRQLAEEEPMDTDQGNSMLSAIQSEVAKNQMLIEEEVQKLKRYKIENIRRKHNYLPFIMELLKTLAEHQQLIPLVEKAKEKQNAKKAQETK
Summary of the method: as §1

USP10 = USP10 (UniProt Q14694)
Summary of the method: as §1

USP15 = biological target: T6, USP15 (UniProt Q9Y4E8)
T6 sequence (whole entry): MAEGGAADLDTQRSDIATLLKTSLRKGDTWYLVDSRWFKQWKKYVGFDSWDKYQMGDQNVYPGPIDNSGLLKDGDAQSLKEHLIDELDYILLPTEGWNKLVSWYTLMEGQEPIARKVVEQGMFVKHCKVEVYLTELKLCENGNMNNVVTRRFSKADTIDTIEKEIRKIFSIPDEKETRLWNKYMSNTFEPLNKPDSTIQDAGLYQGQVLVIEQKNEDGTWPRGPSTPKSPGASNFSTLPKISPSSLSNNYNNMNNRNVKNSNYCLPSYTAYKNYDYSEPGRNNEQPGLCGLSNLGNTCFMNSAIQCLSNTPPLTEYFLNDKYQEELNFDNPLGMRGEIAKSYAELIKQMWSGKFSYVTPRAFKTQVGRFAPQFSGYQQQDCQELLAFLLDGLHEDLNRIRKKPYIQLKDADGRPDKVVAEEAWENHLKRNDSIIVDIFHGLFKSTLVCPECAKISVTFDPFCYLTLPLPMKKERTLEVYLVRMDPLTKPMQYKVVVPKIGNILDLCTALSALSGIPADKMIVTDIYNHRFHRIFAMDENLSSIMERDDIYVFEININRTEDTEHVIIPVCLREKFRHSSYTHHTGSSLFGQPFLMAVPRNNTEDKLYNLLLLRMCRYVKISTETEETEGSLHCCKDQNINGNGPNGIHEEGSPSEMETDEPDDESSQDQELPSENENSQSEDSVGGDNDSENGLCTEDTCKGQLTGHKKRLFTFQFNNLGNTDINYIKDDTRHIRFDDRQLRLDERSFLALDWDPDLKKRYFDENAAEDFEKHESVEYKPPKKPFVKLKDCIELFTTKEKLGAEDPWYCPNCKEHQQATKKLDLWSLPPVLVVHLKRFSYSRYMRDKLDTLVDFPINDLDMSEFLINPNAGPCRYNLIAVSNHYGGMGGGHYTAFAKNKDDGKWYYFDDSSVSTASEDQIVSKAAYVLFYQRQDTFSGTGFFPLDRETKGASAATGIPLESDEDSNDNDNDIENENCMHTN
Summary of the method: as §1

USP16 = USP16 (UniProt Q9Y5T5)
Summary of the method: as §1

Measured: log2 ratio of Biotin-Ahx-Ub-VS probe labelling

Chain of USP16 (Q9Y5T5 whole entry, looked up): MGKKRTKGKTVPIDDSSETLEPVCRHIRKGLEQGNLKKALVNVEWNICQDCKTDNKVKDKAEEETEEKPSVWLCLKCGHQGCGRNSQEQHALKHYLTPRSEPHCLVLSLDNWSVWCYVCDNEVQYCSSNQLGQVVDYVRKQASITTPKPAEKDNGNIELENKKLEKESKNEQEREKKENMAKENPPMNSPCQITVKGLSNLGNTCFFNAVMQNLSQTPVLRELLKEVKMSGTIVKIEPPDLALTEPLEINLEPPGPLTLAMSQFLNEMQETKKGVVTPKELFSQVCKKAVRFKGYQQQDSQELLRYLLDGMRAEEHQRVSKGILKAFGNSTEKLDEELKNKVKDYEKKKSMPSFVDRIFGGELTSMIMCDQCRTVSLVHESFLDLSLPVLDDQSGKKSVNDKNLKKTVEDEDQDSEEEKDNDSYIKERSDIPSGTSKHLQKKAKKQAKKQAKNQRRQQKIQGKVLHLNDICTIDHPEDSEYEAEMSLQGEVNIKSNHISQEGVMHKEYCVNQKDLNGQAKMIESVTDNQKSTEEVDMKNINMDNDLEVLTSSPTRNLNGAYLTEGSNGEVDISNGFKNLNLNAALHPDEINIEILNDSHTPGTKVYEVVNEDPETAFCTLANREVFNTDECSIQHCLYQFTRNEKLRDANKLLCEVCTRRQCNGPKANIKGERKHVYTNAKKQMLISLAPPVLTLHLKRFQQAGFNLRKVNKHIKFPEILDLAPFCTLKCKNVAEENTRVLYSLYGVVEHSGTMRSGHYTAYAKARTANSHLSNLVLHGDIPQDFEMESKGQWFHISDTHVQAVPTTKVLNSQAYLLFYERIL
Chain of USP10 (Q14694 whole entry): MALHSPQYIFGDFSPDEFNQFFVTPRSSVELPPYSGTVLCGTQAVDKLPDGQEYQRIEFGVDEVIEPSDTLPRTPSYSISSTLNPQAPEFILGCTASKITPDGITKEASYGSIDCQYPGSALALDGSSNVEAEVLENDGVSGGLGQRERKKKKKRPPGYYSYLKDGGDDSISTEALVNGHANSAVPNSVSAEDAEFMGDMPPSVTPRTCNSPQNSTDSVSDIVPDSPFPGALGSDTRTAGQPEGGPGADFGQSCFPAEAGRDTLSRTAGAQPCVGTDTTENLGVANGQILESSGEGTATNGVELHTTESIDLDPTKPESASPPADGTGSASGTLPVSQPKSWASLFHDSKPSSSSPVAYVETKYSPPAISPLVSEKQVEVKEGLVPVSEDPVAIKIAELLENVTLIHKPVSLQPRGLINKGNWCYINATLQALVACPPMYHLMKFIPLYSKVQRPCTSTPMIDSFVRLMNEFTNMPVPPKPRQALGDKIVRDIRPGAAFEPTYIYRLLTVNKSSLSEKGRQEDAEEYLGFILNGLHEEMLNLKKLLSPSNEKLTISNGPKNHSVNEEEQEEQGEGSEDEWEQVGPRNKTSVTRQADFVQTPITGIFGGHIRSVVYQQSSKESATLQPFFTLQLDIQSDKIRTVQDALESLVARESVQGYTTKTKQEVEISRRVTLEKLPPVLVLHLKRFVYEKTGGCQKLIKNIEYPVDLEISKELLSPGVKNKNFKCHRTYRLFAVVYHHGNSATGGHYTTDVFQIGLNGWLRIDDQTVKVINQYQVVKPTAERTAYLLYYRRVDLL
Chain of UCHL1 (P09936 whole entry, looked up): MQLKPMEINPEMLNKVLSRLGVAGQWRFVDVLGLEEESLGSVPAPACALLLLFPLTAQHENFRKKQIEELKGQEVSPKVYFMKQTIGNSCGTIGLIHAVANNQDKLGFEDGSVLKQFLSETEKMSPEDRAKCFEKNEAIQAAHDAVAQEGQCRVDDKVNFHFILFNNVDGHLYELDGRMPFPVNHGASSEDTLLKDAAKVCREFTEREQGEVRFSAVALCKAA

Cc1ncc2c(n1)CCN(C(=O)CCl)C2
inactive: OTUD6B -0.152 | OTUD7B -0.47 | PRPF8 0.0188 | PSMD7 0.0625 | UCHL1 -0.771 | UCHL3 0.268 | UCHL5 0.0568 | USP10 -0.242 | USP15 -0.636 | USP16 -0.136
